Consider 39 compounds from PubChem BioAssay (EPA / NIEHS).

Inconclusive results are not listed. Activity calls are given as the source filed them. The calls were made as follows: active = hit-call score of the fitted dose curve at least 0.9, where 1 is the maximum; inconclusive = response in the unintended direction; inactive = score below 0.9.

This assay in a line: Tanguay_ZF_120hpf_CIRC_legacy: (Legacy) Oregon State University Tanguay Lab 120 Hour Post-fertilization zebrafish Assay for Circulatory Malformation (AID 2283651). Here is the method: Tanguay_ZF_120hpf_legacy is a whole embryo, multiplexed endpoint assay using zebrafish larvae exposed for 120 hours post fertilization on a 96-well plate.Tanguay_ZF_120hpf_CIRC_legacy is one of one assay component(s) measured or calculated from the Tanguay_ZF_120hpf_legacy assay. It is designed to make measurements of zebrafish development as detected with brightfield microscopy of developing zebrafish embryos.Data from the assay component Tanguay_ZF_120hpf_CIRC_legacy was analyzed into 1 assay endpoints. This assay endpoint, Tanguay_ZF_120hpf_CIRC_legacy, was analyzed in the positive analysis fitting direction relative to DMSO as the negative control and baseline of activity. Using a type of morphology reporter, gain-of-signal activity can be used to understand changes in developmentals as they relate to the whole embryo. To generalize the intended target to other relatable targets, this assay endpoint is annotated to the zebrafish development intended target family, where the subfamily is angiogenesis.
Zebrafish husbandry: Tropical 5D wild-type adult zebrafish were housed in at an approximate density of 1000 per 100 gallon tank at the Sinnhuber Aquatic Research Laboratory, Oregon State University, Corvallis, OR. Each tank was kept at standard laboratory conditions of 28C on a 14-h light/10-h dark photoperiod in fish water consisting of reverse osmosis water supplemented with a commercially available salt (Instant Ocean). Spawning funnels were placed into the tanks the night prior, and embryos were collected and staged. To increase bioavailability, the chorion was enzymatically removed using pronase (63.6mg/ml, >/= 3.5U/mg, Sigma-Aldrich: P5147) at 4 hours post fertilization (hpf) using a custom automated dechorionator.Chemical exposures: Six hpf dechorionated embryos were placed 1 embryo per well in a 96-well plate prefilled with 90 ul of EM using automated embryo placement systems (AEPS). Ten microliters of each row of dilution plate 2 was added to 2 exposure plates. The final DMSO concentration used was 0.64% (vol/vol). Thirty-two embryos were also exposed to 5uM trimethyltin chloride (positive control). Plates were sealed to prevent evaporation and foil covered to reduce light exposure and kept in a 28C incubator. Embryos were statically exposed until 120 hpf. At 24 hpf, embryos were assessed for photomotor response using a custom photomotor response analysis tool (PRAT) and for developmental toxicity endpoints (MO24: mortality at 24 hpf, DP: developmental progression, SM: spontaneous movement, and NC: notochord distortion). At 120 hpf, locomotor activity was measured using Viewpoint Zebralab and assessed for 18 endpoints. Zebrafish acquisition and analysis program (ZAAP), a custom program designed to inventory, acquire, and manage zebrafish data, was used to collect developmental endpoints as either present or absent (i.e., binary responses were recorded). If mortality occurred for an embryo (at either 24 or 120 hpf), the non-mortality endpoints were not measured.
On to `Cc1ccc(N)cc1N`, for which the result was inactive.

`O=[N+]([O-])c1ccc(Cl)c(Cl)c1`: the compound was called inactive.

Turning to `CCN(CC)c1ccccc1`, the call was inactive.

On to `O=C(O)C1C(C(=O)O)C2(Cl)C(Cl)=C(Cl)C1(Cl)C2(Cl)Cl` (centres undefined), for which the call was inactive.

Take `CCOC(=O)c1ccccc1C(=O)OCC`: the result was inactive.

With `Cc1ccc([N+](=O)[O-])cc1C`, the compound was classed as inactive.

As to `CSC(C)(C)C=NO`, the compound was classed as inactive.

On to `O=C(O)C(Cl)Cl`, for which the call was inactive.

For `CCC1(c2ccccc2)C(=O)N=C(O)NC1=O` (centres undefined), the call was inactive.

With `CC(Cl)(Cl)C(=O)O`, the outcome was inactive.

Consider `OCC1CO1` (centres undefined), for which the call was inactive.

Consider `c1ccc(OP(Oc2ccccc2)Oc2ccccc2)cc1`, for which the result was inactive.

With `Nc1ccc2ccccc2c1`, the compound was classed as inactive.

Consider `CCNc1nc(Cl)nc(NC(C)(C)C)n1`, for which the compound was called inactive.

For the compound `CCOc1ccc(C(C)(C)COCc2cccc(Oc3ccccc3)c2)cc1`, the outcome was inactive.

Regarding `CCCCCCCc1ccc(O)cc1`, the result was inactive.

On to `CC(Cc1ccc(OCC(=O)O)cc1)NCC(O)c1csc(C(F)(F)F)n1` (centres undefined), for which the compound was called inactive.

Regarding `c1nc[nH]n1`, the compound was classed as inactive.

`CC(C)(C)OOC(C)(C)C`: the compound was called inactive.

As to `c1cc2c3c(cccc3c1)CC2`, the call was inactive.

For `Cc1ccc(O)cc1C`, the compound was called inactive.

Turning to `CCOP(=S)(Oc1ccc([N+](=O)[O-])cc1)c1ccccc1` (centres undefined), the compound was classed as inactive.

Consider `CCCCN(CCCC)SN(C)C(=O)Oc1cccc2c1OC(C)(C)C2`, for which the call was inactive.

As for `O=P1(N(CCCl)CCCl)NCCCO1` (centres undefined), the result was inactive.

Take `c1ccc2c(c1)Nc1ccccc1S2`: the result was inactive.

On to `CCOP(=S)(OCC)SCSCC`, for which the outcome was inactive.

For `COCCOCCO`, the call was inactive.

In the case of `ClC(Cl)c1ccccc1`, the result was inactive.

`Nc1cc2c3c(c1)C(c1ccccc1)=N[C@@H](NC(=O)c1cccnc1)C(=O)N3CC2`: the result was inactive.

On to `Cc1cccc(N)c1`, for which the compound was classed as inactive.

Take `CCOS(=O)(=O)OCC`: the call was inactive.

Turning to `[N-]=[N+]=[N-]`, the compound was classed as inactive.

With `CCCCc1ccccc1`, the compound was called inactive.

In the case of `CN(C)C(=O)Cl`, the compound was classed as inactive.

Turning to `CC(C)(C)c1ccc(O)cc1`, the outcome was inactive.

Regarding `O=[N+]([O-])c1ccccc1`, the result was inactive.

In the case of `ClC(Cl)(Cl)c1ccccc1`, the compound was called inactive.

For the compound `CCC(C)(C)c1ccc(O)cc1`, the call was inactive.

`Nc1ccc(Cl)cc1`: the compound was called inactive.
